Test results published in the supplement of paper PMC6555819.

What was measured:
Assay in all cases: PBM binding z-score (relative to random genomic background probes); higher = stronger binding; sequences stand for … in GC…GCGATTGACAGCGTAGAATGAAGG
[1] = tested on: RARb homodimer (NR concentration 270 nM)
Procedure, shortened: (§1)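 Scanned fluorescence from custom Agilent 4×180K protein-binding microarrays was regression-normalized. Binding z-scores use random background probes as reference. Ligand-free nuclear receptor dimers were incubated on the arrays for 1 h and detected with antibodies against each partner (one per run).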

[2] = tested on: RARg:RXRa (NR concentration 270 nM, RXRa partner concentration 90 nM)
Procedure, shortened: as §1

[3] = tested on: RARg homodimer (NR concentration 270 nM)
Procedure, shortened: as §1

[4] = tested on: RXRa DBDmut IVT, anti-RXR (DBD mutation: RXRa K156A/R161A, NR concentration 90 nM)
Procedure, shortened: as §1

[5] = tested on: RXRa homodimer (NR concentration 180 nM)
Procedure, shortened: as §1

[6] = tested on: THRa:RXRa (NR concentration 90 nM, RXRa partner concentration 90 nM)
Procedure, shortened: as §1

[7] = tested on: THRa homodimer (NR concentration 90 nM)
Procedure, shortened: as §1

[8] = tested on: VDR homodimer (NR concentration 270 nM)
Procedure, shortened: as §1

Sequence	PBM binding z-score [1]	PBM binding z-score [2]	PBM binding z-score [3]	PBM binding z-score [4]	PBM binding z-score [5]	PBM binding z-score [6]	PBM binding z-score [7]	PBM binding z-score [8]
ACTCGGAGAACAAAGGTCAGAGCTACGCCAGTGA	4.39	4.46	3.88	0.505	4.55	2.76	0.0239	0.553
ATCGAAAGGTCGCGGTGAGTATAGAGAAAGGGAA	3.05	5	4.48	1.33	5.39	2.84	0.211	1.06
AGAATGAGGTTAAGACCAGGGAAACAGAATACAT	1.01	1.97	1.33	0.973	2.47	2.48	0.691	0.514
CGTCCCAGGTCAATGCTAGGTCAGTGAAAGCATT	4.23	6.41	5.01	1.99	3.1	4.25	2.99	1.74
GTACCAAGCTGAATAGGTCGTTGATGAGTAGGCG	0.0267	-0.0216	0.164	-0.0938	0.371	-0.0665	-0.873	-0.43
GCTGCTAGGTCAACTGCTGGTCAGCTAAAGCTCG	3.54	5.38	5.45	1.4	2.79	2.92	0.954	-0.195
TCGAGTAGGTTTCCAATGGGGCATTCAGCTTTCT	-0.0582	-0.76	-0.806	0.449	-0.581	-0.683	-0.262	-0.443
GCGAGTGGGGCATCAGCAGGTTACCATAACTTAA	0.915	1.05	0.378	-0.215	0.32	0.958	0.127	-0.291
GCAGAGAGGTGAAACGCAGGTAACTCAGGGTGGC	1.31	2.59	1.21	0.025	1.79	2.37	0.0883	-0.369
ATACGAAGGTGATCGTGAGGTCGTTGATACTAAC	1.55	2.15	0.985	0.65	1.6	3.28	1.94	2.48
TCTATTAGTTGATTATGGCAACCGAAACAGCGGA	-0.245	0.408	0.199	1.38	0.509	0.165	0.396	0.715
CCTGCTAGGTCATTGGTCAGCTAAAGCAGCTCGC	3.25	3.88	4.43	3.02	2.61	2.79	1.24	1.27
AGAATGACGTTATACGTAGATCAGGGAAGAAAGT	-0.508	-0.123	0.109	-0.541	-0.108	-0.592	-1.02	-0.467
GCTTGTAGATCAAGGTTAAGAGAGACTAAGCTAA	0.148	0.263	0.22	-0.00641	0.438	1.2	-0.0888	-0.335
GCTGCTAGGTCAGGTTGGTCATCTAACGGGTACG	2.84	2.81	3.9	0.588	1.18	1.94	0.942	0.689
CCTGCTGGGCCATTCAGAGGTCATTGATCATATG	4.1	4.63	3.19	1.05	3.79	3.24	1.12	3.17
CGTCCAAGGTCAATGCTAGGTCAATGAAAGCATT	5.08	7.66	6.89	3.4	5.18	4.57	3.59	3.48
CGAATGAGGGCATGAGTTGATAGCAAATGCCGAT	0.499	1.14	1.58	2.3	1.03	1.83	0.345	1.33
ACTCGGAGGACAAAGGTCAGAGTTACGCCAGTGA	4.32	5.86	4.91	1.63	4.97	3.59	0.845	0.984

Sequence	PBM binding z-score [1]	PBM binding z-score [2]	PBM binding z-score [3]	PBM binding z-score [4]	PBM binding z-score [5]	PBM binding z-score [6]	PBM binding z-score [7]	PBM binding z-score [8]
TTACCAAGGAGAGCTGAGGTCGTTGATCCAACTC	0.714	0.0578	-0.138	-0.0158	0.657	2.56	1.2	2.11
TCGAGTAGGTCAGGGGCATTCAGAATGGCGTCGA	2.9	3.14	3.99	0.647	2.5	1.6	0.0377	0.669
AGAAAGAGGTTACCAAAGATCAGGGAAACGCTTG	1.03	2.51	1.84	0.282	3.17	1.91	-0.577	-0.0812
GATACAGGGTCATGGCCAGAGTACGCGTATTGAT	3.44	5.62	5.09	2.44	6.72	3.78	0.968	2.77
CGTCCACGGTCAAAGGTCAGTGAAGAGATGACGG	4.48	6.76	6.04	0.983	7.05	3.11	0.0529	0.561
TCATATTGGTAAACAGGTGAAAGTCCGTAAGTTA	0.882	0.412	0.0109	1.5	0.951	0.634	0.5	0.487
CAAACTAGGTCATGGTCAAAGTCGGTTTGTGCCA	3.44	3.83	4.77	1.45	3.08	3.04	1.5	1.15
ATCGAAAGCTCGAAGGTGAGTATACCCACCCGAA	-0.378	-0.032	0.202	-1.19	0.158	-0.167	-1.04	-0.249
GCTATTAGTTGATAGGGCAACCGAATGATTCTCG	0.604	0.208	0.649	0.36	0.26	-0.111	-0.518	0.0585
GGAACGAGGCCATTCGAGTTGATAGCATGGCGAT	-0.135	0.361	0.706	2.13	-0.125	2.23	-0.443	1.7
CCAGACAGGTGAAAGGGAACTCAGTCTGGTACGC	0.101	0.15	0.299	-0.242	0.59	0.0918	-0.374	0.0555
TCTGCTAGGTAAGTTGGTCAGCTAACGAGCTGCC	-0.545	-0.54	-0.71	0.107	-0.613	-0.549	-0.918	-0.989
CCTAGTGGGCCAAAAAGGTCATTGATGCCGATAA	4.28	4.7	4.5	0.794	4.79	2.71	0.434	2.66
TCGGCTAGGTCAACGATGGTCAGCTAATCTGCTA	3.12	4.15	5.22	0.991	2.56	2.96	0.739	0.189
ATCGAAAGGTCGTGGGGTGAGTATACAGAAAGGC	3.6	5.2	4.44	2.07	6.17	3.62	2.02	2.16
CCTTAAGGGTCACTGACAGGTTATAGCATTTGGA	4.71	7.23	6.91	3.42	6.82	3.85	0.468	2.04
GCTGCTAAGTCAACTGATGGTCAGCTAAAGCTCG	0.11	0.204	-0.211	0.184	-0.0847	-0.519	-1.1	-1.02
TCCAGTTGGTCAAAGGTCACACACTCGAAATGCG	4.95	7.17	6.07	2.25	7.96	4.08	2.47	2.99
ATCTCTAGGTAACAAGTTGAGTGAAAGAGAGGAC	0.79	0.858	0.91	-0.013	0.381	1.41	0.716	0.639

Sequence	PBM binding z-score [1]	PBM binding z-score [2]	PBM binding z-score [3]	PBM binding z-score [4]	PBM binding z-score [5]	PBM binding z-score [6]	PBM binding z-score [7]	PBM binding z-score [8]
TCGAGTAGGTTAGCCGGGGCATTCAGCCAACATA	0.49	0.0604	-0.231	0.227	0.332	1.17	-0.114	-0.000725
CCTGCTAGGTCAATAGTCAGCTAAAGCAGCTCGC	2.18	3.06	3.91	1.56	1.42	1.74	0.258	-0.379
CAAACTAGGTCAAAGGACAAAGTCGAGCCAACCA	3.11	4.32	4.77	1.7	3.31	2.92	0.809	0.753
AATCCAGGGTCATCGTAGGCCAGAGTACGCACAG	3.82	5.9	5.22	3.32	6.77	4.55	1.86	4.06
GCGACTGGGGTAAAGCAGGTTACCATAAGGTTGG	0.792	0.464	0.108	-0.286	1.03	2.59	0.334	-0.11
TCTGATAGGTCAGTTGGTCAGCTAACGAGCTGCC	2.94	3.32	4	1.1	2.15	0.722	-0.367	-0.342
AGTCAAAGTTCATCTAGGGAACGTAAGATATGCT	3.82	5.57	6.19	4.67	4.53	2.92	-0.658	4.63
ACTAGCAGGCCAAGTCTGGGTCACTCAAACAAAG	2.36	2.25	1.48	-0.171	0.902	2.35	0.768	0.0682
CGTCCAAGGTTAGCAGGTCAGTGAAAGCGACGTG	3.14	2.7	2.6	0.446	2.04	2.07	0.653	0.443
CAAACTAGGTCACGAAAGGTCATAGTCGAATGAC	5.66	7.6	8.4	2.64	8.01	5.09	2.8	3.75
CCTACTGGGCCAAAAACGTCATTGATGCCGATAA	-0.34	-0.089	-0.172	-0.196	0.029	-0.371	-0.47	-0.735
TGAATGAAGTTATAAGATCAGGGAACGTTGCAAA	-0.946	-0.0858	-0.101	-0.953	-0.319	-0.471	-0.931	-0.524
CCAGACAGGTGAGAAGGTAACCCAGCCTCGATTA	0.888	0.695	0.557	-0.131	0.558	0.444	0.455	-0.253
CCTAGCAGGCCAGGGTCACTCCAGCATTTCGCTT	2.7	2.61	2.18	0.578	2.86	2.61	1.02	1.64
CCTAGTTGGTCACGGTCACACACGCTATAGGTAC	2.79	1.84	2.25	1.13	0.982	1.05	1.4	0.987
TCGAGTAGGTTGCCAATGGGGCATTCAGCTTTCT	-0.36	-0.509	-0.841	0.244	-0.482	-0.51	-0.951	-0.846
CGAACTTGGTCAAGGACAGTGAATCTCCGCACGC	0.692	0.479	1.1	0.243	0.275	1.89	1.37	-0.254
GGAACGAGGGCATTCGAGTTGATGGCATGGCGAT	0.552	1.05	1.17	3.15	0.655	2.96	-0.631	3.46
TTACCAAGGTGAAAAGTCGTTGATGCACGCCTTG	0.298	0.676	0.264	-0.185	1.15	1.37	0.0466	-0.327
